# Assay outcomes (PubChem)
# Compounds with a hit are over-represented: about 8.7% of the library has one in this group of screens.
# Pf growth 48h: Primary qHTS for delayed death inhibitors of the malarial parasite plastid, 48 hour incubation | P. falciparum luciferase growth in erythrocytes, 48 h | Potency, µM (titrated, usually from 28.7 µM), for inactives: top-dose activity change, negative = inhibition, most hits filed as inhibitors | 310,000 tested, 5.9% active | AID 504832, 2011
#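 First compound was added to culture medium, then infected red cells at 0.1% parasitemia and 2% hematocrit (final). After incubation at 37 C under 5% CO2, luciferase detection reagent was dispensed and light output recorded.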
# AMA1-RON2 inh: qHTS for Inhibitors of AMA1-RON; Towards Development of Antimalarial Drug Lead: Primary Screen | Plasmodium falciparum AMA1 (3D7) - RON2 peptide interaction | AlphaScreen AMA1-biotinylated RON2 peptide binding | Potency, µM (titrated, usually from 58.2 µM), without a hit: at the highest dose activity change, negative = inhibition, hits mostly inhibitors | 360,000 tested, 0.2% active | AID 720542, 2013;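 also: 0% = vehicle wells and -100% = peptide control; nearly all actives have a fitted effect of over 45% in size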
#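 AMA1 (3D7) with his tag at 25 nM final met compounds first, then biotinylated RON2 peptide at 25 nM; detection used donor plus acceptor beads, 10 µg/mL apiece, read by AlphaScreen after 30 min at room temperature.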
# VACV Venus inh: qHTS for Stage-Specific Inhibitors of Vaccinia Orthopoxvirus: Venus Reporter Primary qHTS; 330,000 tested, 0.46% active; Potency, µM (highest dose often 36.5 µM), without a hit: at the highest dose activity change, negative = inhibition, most hits filed as inhibitors; Vaccinia virus Venus reporter expression, fluorescence; calls by dose curve; tested in A549 cells; also: nearly all actives have a fitted effect of over 30% in size
# Pf growth 96h: Primary qHTS for delayed death inhibitors of the malarial parasite plastid, 96 hour incubation; 320,000 tested, 6.9% active; Potency, µM (series often up to 28.7 µM), for the others: at the top dose activity change, negative = inhibition, usual class: inhibitors; AID 504834, 2011; P. falciparum luciferase reporter growth, 96 h
#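 Compounds incubated with erythrocytes infected by luciferase-expressing P. falciparum (2% hematocrit, 0.05% parasitemia final) for 96 hours, 37 C in 5% CO2. Growth inhibition scored as decreased luciferase luminescence.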
# VACV mCherry inh: qHTS for Stage-Specific Inhibitors of Vaccinia Orthopoxvirus: mCherry Reporter Primary qHTS | Vaccinia virus mCherry reporter infection, fluorescence | Potency, µM (titrated, usually from 36.5 µM), inactives show top-dose activity change, negative = inhibition, usual class: inhibitors | 310,000 tested, 0.63% active; calls by dose curve; tested in A549 cells; also: nearly all actives have a fitted effect of over 35% in size
# * = called active by the depositor; i = inactive; ? = inconclusive; . = not tested or not shown; [ ] = another dose, or the depositor's remark. Unless noted, calls follow the shape of the dose curve; as a rule, active = well fitted curve in the direction sought with a large enough effect; inconclusive = small, poorly fitted or top-dose-only effect, or another doubt; inactive = no such curve, though single readings can be large; an effect the other way counts as inactive or inconclusive. Unless noted, % is scaled to controls: 0 for no effect and ±100 for the full control effect; potency is read from the fitted curve at half-maximal effect.
SMILES,Pf growth 48h,AMA1-RON2 inh,VACV Venus inh,Pf growth 96h,VACV mCherry inh
COc1cccc(C2c3[nH]c4ccccc4c3C[C@H]3C(=O)N(CCCO)CC(=O)N23)c1OC (stereo not given in full),?,-2%,.,?,.
CC1CCCN(CC(=O)Nc2ccc(S(=O)(=O)N3CCCCC3)cc2)C1 (stereo not given),?,-1%,-16%,9.3µM*,-23%
COc1ccccc1C(=O)NC(=O)Nc1nc(-c2ccccc2)cc(C(F)(F)F)n1,3.7µM*,-6%,-1%[7.34 µM],3.7µM*,-10%[7.34 µM]
CCC(=O)N1CCc2cc(S(=O)(=O)CCC(=O)NC3CCCCC3)ccc21,-7%,0%,.,2.6µM*,.
Cc1ccc(C)c(NC(=O)C2CCN(c3nn4c(=O)cc(C)nc4s3)CC2)c1,.,.,0%,.,-4%
NC(=O)N=Nc1c(O)[nH]c2ccc([N+](=O)[O-])cc12,8%,-8%,.,-20%,.
CC(C)(C)C(=O)NC1(C(F)(F)F)C(=O)Nc2c1c(=O)[nH]c(=O)n2-c1ccccc1 (stereo not given),.,.,11%,.,0%
Cc1cccc(NC(=O)Cn2c(=O)c3cccn3c3ccccc32)c1C,.,.,-4%,.,-8%
NC(=S)NN=Cc1nccc2ccccc12,.,-87%,?,.,?
S=C(Nc1ccc(Cl)cc1)NC1CC2CCCC(C1)N2C1CCCC1 (stereo not given),10µM*,14%,-10%,12µM*,-24%
CCC(=O)c1ccc2c(c1)N(CCCN(C)C)c1ccccc1S2,?,-6%,-26%,?,?
Cc1cccc(CS(=O)(=O)Cc2ccc(C(=O)NCc3cccnc3)o2)c1,-2%,2%,-16%,1.9µM*,-18%
CCN1CCN(c2ccc(S(=O)(=O)N3CCCCC3)cc2NC(=O)COc2ccc(Cl)c(C)c2)CC1,4.7µM*,-5%,-28%,?,i
COC(=O)c1ccc(C2c3c(oc4cc(C)c(C)cc4c3=O)C(=O)N2CCCN(C)C)cc1 (stereo not given),5.2µM*,.,.,32%,.
COc1cc(CN2CCN(C(=O)c3cccc4ccccc34)CC2)cc(OC)c1O,0%,-7%,.,15µM*,.
Cc1ccc2cc(CN(CC3CCCO3)S(=O)(=O)c3cccc4nsnc34)c(=O)[nH]c2c1 (stereo not given),9.3µM*,4%,-12%,-1%,-7%
Clc1ccccc1-c1nc2nc3ccccc3nc2n1-c1ccc2c(c1)OCO2,?,-6%,-17%,10µM*,-22%
CCCCOc1cccc(OCCCC)c1C(=O)Nc1cc(C)on1,2.1µM*,0%,.,25%,.
COc1ccc(CCn2c(C3CCCCC3)nc3c(c(=O)c4ccccc4n3C)c2=O)cc1OC,3.3µM*,0%,-25%,4.7µM*,-4%
S=C(c1ccc2c(c1)OCO2)N1CCCCCC1,.,4%,.,12µM*,.
Cc1nc2cc(NC(=O)[C@@H]3C[C@@H](Sc4ccccn4)CN3Cc3ccccc3F)ccc2s1,.,.,-19%,.,-21%
C[C@@H](C(=O)Nc1ccc2ccccc2c1)[C@H]1C[C@]1(C)[C@H](NC(=O)c1cccnc1)c1ccccc1,5.2µM*,1%,?,5.2µM*,i
COc1ccc(-c2nc(-n3c(C)c(C(C)=O)c(C(C)=O)c3C)sc2C)cc1,?,11%,.,-1%,.
C[C@@H](C(=O)NC1CCN(Cc2ccccc2)CC1)N1C(=O)N2CCc3c([nH]c4ccccc34)[C@@]2(C)C1=O,-12%,-10%,-21%,?,-21%
CCc1ccc(NC(=S)N2CCN(S(=O)(=O)c3ccccc3)CC2)cc1,13%,0%,-20%,59%,?
SMILES,Pf growth 48h,AMA1-RON2 inh,VACV Venus inh,Pf growth 96h,VACV mCherry inh
CCOC(=O)N1CCc2c(sc3c2c(=O)n(CCc2ccccc2)c(=O)n3Cc2ccc(C)cc2C)C1,.,.,-13%,.,-18%
Cc1cc2nc(C)n(CCCNC(=O)Nc3ccc(C#N)cc3)c2cc1C,10µM*,-1%,1%,4%,-12%
O=[N+]([O-])c1ccc(C[n+]2cc(-c3ccc(Cl)c(Cl)c3)n3c2CCCCC3)cc1,?,9%,.,?,.
CN(C)c1ccc(NC(=O)c2cccc(N3C(=O)C4C5C=CC(C5)C4C3=O)c2)cc1 (stereo not given),122%,-3%,.,.,.
CCN(CC)CCCNC(=O)c1sc2ncn(CC(=O)Nc3ccc(C)c(Cl)c3)c(=O)c2c1C,13µM*,13%,-21%,-5%,9%
O=C(NCc1cccnc1)C(Cl)(Cl)Cl,-13%,14%,-25%,3.7µM*,i
NC(CCC(=O)N[C@@H](CS)C(=O)NCC(=O)O)C(=O)O (stereo not given in full),2.1µM*,.,.,3µM*,.
COc1ccc(N(CC(=O)NCCSCc2c(F)cccc2Cl)S(C)(=O)=O)cc1OC,-16%,-1%,.,.,.
COc1ccc(C(CCNCc2ccccc2)c2ccc(F)cc2)cc1 (stereo not given),0%,-5%,?,0%,?
COc1ccc(-c2cc(C(=O)N/N=C/c3sccc3C)c3ccccc3n2)c(OC)c1,.,0%,-20%,12µM*,28µM*
CCN1CCN(c2ccc(S(=O)(=O)N3CCCCC3)cc2NC(=O)c2ccc([N+](=O)[O-])s2)CC1,4.7µM*,-3%,10µM*,1.7µM*,8.9µM*
Cc1cccc(-c2nc3c4ccccc4nc(NCc4ccccc4Cl)n3n2)c1,.,.,-8%,.,i
COC(=O)[C@@]12CCCN1[C@H](c1ccc(-c3cccc(Cl)c3)c(OC)c1)[C@H]1C(=O)N(C)C(=O)[C@H]12,2.3µM*,-24%,-13%,0.33µM*,i
COc1cccc(CNC(=O)C2CCN(C(=O)c3cnn(-c4ccccc4)c3-n3cccc3)CC2)c1,.,.,-7%,.,-12%
Cc1ccc(CN2C(=O)C(CC(C)C)Nc3ncnc(N4CCN(c5ccccc5)CC4)c32)cc1 (stereo not given),.,-18%,?,.,?
CC(Oc1ccccc1)C(=O)Nc1cccc(-c2cn3cccnc3n2)c1 (stereo not given),.,.,-12%,.,-18%
Cc1nn(-c2ccccc2)c2c1C(c1ccc([N+](=O)[O-])cc1)N1C(=N2)C(=O)Nc2ccccc21 (stereo not given),?,-2%[2.32 µM],?,5.9µM*,?
NNC(=O)CNC(c1ccccc1)c1cc(Br)ccc1NC(=O)c1cccc(Cl)c1 (stereo not given),13µM*,35%,-1%,?,-10%
Clc1ccc(C[n+]2cc(-c3ccccc3)n3c2CCC3)cc1Cl,?,14%,-10%,?,i
Cc1ccc2c(c1)N(C(=O)NCc1ccccc1)CCO2,.,.,-1%,.,-12%
CC(C)NC(=O)c1ccccc1NC(=O)C1COc2ccccc2O1 (stereo not given),10µM*,0%,-23%,-17%,-10%
CN(C)CCN(CC1CCCN(Cc2ccccc2F)C1)C(=O)c1ccc(F)cc1 (stereo not given),?,4%,-13%,0%,?
Cc1[nH]c2ccccc2c1SCc1n[nH]c(=S)n1C,9%,72%,.,0%,.
COC(=O)c1ccc(C(=O)OC)c(NC(=O)c2ccc(-c3ccccc3)s2)c1,.,.,-2%,.,-9%
CC(C)c1nn2c(=O)cc(CSc3ccccc3NC(=O)c3ccccc3F)nc2s1,?,13%,-21%,8.3µM*,-18%
COC(=O)[C@@H]1CCCN1C(=O)c1cnn(-c2ncc3c(n2)-c2ccccc2CCC3)c1C1CC1,.,.,-3%,.,-5%
